Compounds without any hit were thinned out: in the full panel of roughly 79,000, 15% have a hit. A number with no mark means an inactive call. The source made the active and inactive calls. No stated cut-off is given here; in the data, active means growth inhibition above about 70%; inactive means the rest.

One assay can be described thus: NCI Yeast Anticancer Drug Screen. Data for the rad50 strain (AID 155).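 Further: 0% = growth of vehicle-only cultures of the same strain.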 To be noted: S. cerevisiae rad50 strain growth inhibition; at 5.0 µM (retest, dose inferred, filed as 0.5); active compounds read high. The gist of the method: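 Readout: growth inhibition relative to vehicle-treated cultures. Compound exposure was carried out in a genetically defined yeast strain deficient in DNA damage repair.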
With `COc1ccnc(-c2cc(OC)cc(/C(N)=N/O)n2)c1`, the growth inhibition was 2%.
Still for that read-out and setting: then `Nc1ccccc1CCc1ccccc1`, with 0%; and `COC(=O)c1ccc(OCCC(=O)CCl)cc1`, with 0%; and `CCCCCCCCCCCCS(=O)(=O)CC(Br)C(=O)c1ccco1` (stereo unspecified), with 57%.
Still for that read-out and setting: then `FC(F)(F)C(F)(F)C1(F)C(F)(F)C(F)(F)C(F)(F)C(F)(F)C1(F)F`, with -1%; and `O=C(O)C(O)C(O)C(O)C(O)CO.[Ag]` (stereo unspecified), with 99% (active).

The assay is the same for the next values; noted with them: S. cerevisiae rad50 strain growth inhibition; at 50.0 µM (retest, dose inferred, filed as 5.0); active compounds read high.
With `CCc1ccc(/C(C)=N/NC(N)=S)cc1`, the growth inhibition was 89% (active).
On the same count and under the same terms, then `CC(C)/C=C1\CCOC1=O`, with 9%.
Same read-out and setting: the result for `COc1c(C(=O)/C(=N/Nc2ccccc2)C(C)=O)c(O)c(OC)c2occc12` reads 94% (active); that for `COc1ccc(CC/C(=N/O)c2ccccc2)cc1`, 92% (active); that for `CCOC(=O)C1(C#N)C(c2ccccc2)C1(C#N)C#N` (stereo unspecified), 85% (active).
On the same count and under the same terms, the result for `COc1ccc(OC)c(/C=C/NC=O)c1` reads 10%; that for `CC(=O)Oc1ccc(-c2ccc(Br)cc2)cc1`, 92% (active).
Regarding `COC(=O)/C(C#N)=C/c1cc(OC)c(O)cc1Br`, the growth inhibition was 56%.
As for `CCC(C1SC(=S)NC1=O)C1SC(=S)NC1=O` (stereo unspecified), the growth inhibition is 13%.
On the same count and under the same terms, then `CCC(C)c1ccc(O)c(C(C)c2ccccc2)c1` (stereo unspecified), with 70% (active).
Same read-out and setting: the result for `C/C(=N\NC(=S)N1CCN(c2ccccc2)CC1)c1nccs1` reads 96% (active); that for `COc1ccc2c(C(=O)c3ccccc3)c3[n+](cc2c1OC)CCc1cc2c(cc1-3)OCO2`, 38%.
In the case of `Cc1cccc(C[N+](C)(C)CCCO)c1C`, the growth inhibition is 1%.
On to `c1ccc(N=C2SC3=NCCN3C2=Nc2ccccc2)cc1`, for which the growth inhibition is 87% (active).
The same measure, in the same setting: the result for `Cc1ccc(SCc2ccccc2Cl)nn1` reads 3%; that for `CCCc1cc(=O)oc2c3c(c4c(c12)OC(C)(C)CC4)O[C@H](C)[C@H](C)C3=O`, 99% (active).
On the same count and under the same terms, the result for `CC1(C)COC(c2cccc(C(O)c3ccc(Cl)cc3)c2)=N1` (stereo unspecified) reads 99% (active); that for `CCOC(=O)c1cc(NC(=O)c2cc(NC(=O)c3cc(NC(=O)c4c(-c5ccccc5)noc4C)cn3C)cn2C)cn1C`, 56%; that for `O=C(N/N=C/c1ccccc1O)c1ccccc1-n1cccc1`, 64%.
`O=C1CN(CCN2CCOCC2)CC(=O)N2Cc3ccccc3CN12`: the growth inhibition is 38%.
Turning to `CCC[CH2][Sn]([CH2]CCC)([NH]c1ncnc2[nH]cnc12)[NH]c1ncnc2[nH]cnc12`, the growth inhibition was 96% (active).
Still for that read-out and setting: then `Oc1ccc(Br)cc1C=Nc1c(NC2CCCCC2)oc2ccc(Br)cc12`, with 9%; and `Cc1cc2c(C(C)C)c(O)c(O)c3coc(/c1=c1/c(C)cc4c(C(C)C)c(=O)c(=O)c5coc1c45)c32`, with 97% (active); and `O=C1c2ccccc2C(=O)N1/N=C\c1ccccc1[N+](=O)[O-]`, with 75% (active).
Still for that read-out and setting: the result for `O[C@H](CNCCS)[C@@H](O)CNCCS` reads 14%; that for `C[C@]12CC[C@H](O)CC1=CC[C@@H]1C2CC[C@]2(C)C(=O)N(N)C(=O)CC12` (stereo partly specified), 92% (active).
On the same count and under the same terms, the result for `O=C(C(/C=N/C(=S)NCc1ccccc1)=C(/O)c1ccccc1)c1ccccc1` reads 86% (active); that for `C=CC1(c2ccc(-c3ccccc3)cc2)OCCO1`, 14%; that for `C=C1CC(COc2ccc3c(C)cc(=O)oc3c2)(c2ccccc2)OC1=O` (stereo unspecified), 8%.
As for `CN(C)CCCNc1c2ccccc2nc2ccc([N+](=O)[O-])cc12`, the growth inhibition is 80% (active).
The same measure, in the same setting: the result for `CN1CCC(OC(=O)c2ccc3ncccc3c2)CC1` reads 6%; that for `COc1ccc(/C=C2/C(=O)N(C(=O)c3ccccc3O)N=C2C)cc1OC`, 69%.
With `CC1([N+](=O)[O-])C(=O)C2(N3CCOCC3)CCCC2C1c1ccccc1` (stereo unspecified), the growth inhibition is 75% (active).
Still for that read-out and setting: then `COc1ccc(C2=C(Cl)C(=O)N(c3ccc(C)cc3)C(=O)C2(Cl)Cl)cc1`, with 59%.
On the same count and under the same terms, the result for `COc1ccnc(-c2cc(OC)cc(/C(N)=N/O)n2)c1` reads 59%; that for `Nc1ccccc1CCc1ccccc1`, 79% (active); that for `COC(=O)c1ccc(OCCC(=O)CCl)cc1`, 56%.
Turning to `CCCCCCCCCCCCS(=O)(=O)CC(Br)C(=O)c1ccco1` (stereo unspecified), the growth inhibition was 96% (active).
The same measure, in the same setting: the result for `FC(F)(F)C(F)(F)C1(F)C(F)(F)C(F)(F)C(F)(F)C(F)(F)C1(F)F` reads -2%; that for `O=C(O)C(O)C(O)C(O)C(O)CO.[Ag]` (stereo unspecified), 98% (active).

Staying with this assay, now noted: S. cerevisiae rad50 strain growth inhibition; at 50.0 µM; active compounds read high.
In the case of `CCc1ccc(/C(C)=N/NC(N)=S)cc1`, the growth inhibition is 53.6%.
Regarding `CC(C)/C=C1\CCOC1=O`, the growth inhibition was 36.3%.
The same measure, in the same setting: the result for `COc1c(C(=O)/C(=N/Nc2ccccc2)C(C)=O)c(O)c(OC)c2occc12` reads 45.7%.
Consider `COc1ccc(CC/C(=N/O)c2ccccc2)cc1`, for which the growth inhibition was 97% (active).
Consider `CCOC(=O)C1(C#N)C(c2ccccc2)C1(C#N)C#N` (stereo unspecified), for which the growth inhibition is 97.9% (active).
The same measure, in the same setting: the result for `COc1ccc(OC)c(/C=C/NC=O)c1` reads -11.4%; that for `CC(=O)Oc1ccc(-c2ccc(Br)cc2)cc1`, 89.2% (active).
For the compound `COC(=O)/C(C#N)=C/c1cc(OC)c(O)cc1Br`, the growth inhibition was 48.6%.
In the case of `CCC(C1SC(=S)NC1=O)C1SC(=S)NC1=O` (stereo unspecified), the growth inhibition is 99.3% (active).
On the same count and under the same terms, then `CCC(C)c1ccc(O)c(C(C)c2ccccc2)c1` (stereo unspecified), with 89.6% (active); and `C/C(=N\NC(=S)N1CCN(c2ccccc2)CC1)c1nccs1`, with 90.5% (active).
Same read-out and setting: the result for `COc1ccc2c(C(=O)c3ccccc3)c3[n+](cc2c1OC)CCc1cc2c(cc1-3)OCO2` reads 65.7%; that for `Cc1cccc(C[N+](C)(C)CCCO)c1C`, -6.15%.
Still for that read-out and setting: the result for `c1ccc(N=C2SC3=NCCN3C2=Nc2ccccc2)cc1` reads 50%; that for `Cc1ccc(SCc2ccccc2Cl)nn1`, 6.6%.
As to `CCCc1cc(=O)oc2c3c(c4c(c12)OC(C)(C)CC4)O[C@H](C)[C@H](C)C3=O`, the growth inhibition is 88.5% (active).
Regarding `CC1(C)COC(c2cccc(C(O)c3ccc(Cl)cc3)c2)=N1` (stereo unspecified), the growth inhibition was 47%.
The same measure, in the same setting: then `CCOC(=O)c1cc(NC(=O)c2cc(NC(=O)c3cc(NC(=O)c4c(-c5ccccc5)noc4C)cn3C)cn2C)cn1C`, with 50.3%.
Still for that read-out and setting: the result for `O=C(N/N=C/c1ccccc1O)c1ccccc1-n1cccc1` reads 53.6%; that for `O=C1CN(CCN2CCOCC2)CC(=O)N2Cc3ccccc3CN12`, 61.6%.
Same read-out and setting: then `CCC[CH2][Sn]([CH2]CCC)([NH]c1ncnc2[nH]cnc12)[NH]c1ncnc2[nH]cnc12`, with 87.8% (active); and `Oc1ccc(Br)cc1C=Nc1c(NC2CCCCC2)oc2ccc(Br)cc12`, with -9.35%; and `Cc1cc2c(C(C)C)c(O)c(O)c3coc(/c1=c1/c(C)cc4c(C(C)C)c(=O)c(=O)c5coc1c45)c32`, with 98.9% (active).
As for `O=C1c2ccccc2C(=O)N1/N=C\c1ccccc1[N+](=O)[O-]`, the growth inhibition is 89% (active).
Same read-out and setting: then `O[C@H](CNCCS)[C@@H](O)CNCCS`, with 78% (active); and `C[C@]12CC[C@H](O)CC1=CC[C@@H]1C2CC[C@]2(C)C(=O)N(N)C(=O)CC12` (stereo partly specified), with 83.7% (active); and `O=C(C(/C=N/C(=S)NCc1ccccc1)=C(/O)c1ccccc1)c1ccccc1`, with 98.8% (active).
On the same count and under the same terms, the result for `C=CC1(c2ccc(-c3ccccc3)cc2)OCCO1` reads 51.3%.
On to `C=C1CC(COc2ccc3c(C)cc(=O)oc3c2)(c2ccccc2)OC1=O` (stereo unspecified), for which the growth inhibition was 36%.
Same read-out and setting: then `CN(C)CCCNc1c2ccccc2nc2ccc([N+](=O)[O-])cc12`, with 68.3%; and `CN1CCC(OC(=O)c2ccc3ncccc3c2)CC1`, with 34.6%; and `COc1ccc(/C=C2/C(=O)N(C(=O)c3ccccc3O)N=C2C)cc1OC`, with 66.7%.
Same read-out and setting: the result for `CC1([N+](=O)[O-])C(=O)C2(N3CCOCC3)CCCC2C1c1ccccc1` (stereo unspecified) reads -2%; that for `COc1ccc(C2=C(Cl)C(=O)N(c3ccc(C)cc3)C(=O)C2(Cl)Cl)cc1`, 83.3% (active); that for `COc1ccnc(-c2cc(OC)cc(/C(N)=N/O)n2)c1`, 96.8% (active).
The same measure, in the same setting: the result for `Nc1ccccc1CCc1ccccc1` reads 96.9% (active).
With `COC(=O)c1ccc(OCCC(=O)CCl)cc1`, the growth inhibition is 99.5% (active).
On the same count and under the same terms, the result for `CCCCCCCCCCCCS(=O)(=O)CC(Br)C(=O)c1ccco1` (stereo unspecified) reads 94.2% (active); that for `FC(F)(F)C(F)(F)C1(F)C(F)(F)C(F)(F)C(F)(F)C(F)(F)C1(F)F`, 99.7% (active).
For the compound `O=C(O)C(O)C(O)C(O)C(O)CO.[Ag]` (stereo unspecified), the growth inhibition was 99.2% (active).

For the origin of these results see PubChem BioAssay (NCI).
